HTT prom inh: Primary qHTS for Identification of Small Molecule Inhibitors of Huntingtin Promoter Activity | HEK293 HTT promoter firefly luciferase reporter, 24 h | Potency, µM (highest dose often 57.5 µM), for inactives: top-dose activity change, negative = inhibition, hits mostly inhibitors | 0.93% of 48,000 active | AID 1508623, 2021; note: potency is the fitted concentration of half-maximal effect; nearly all actives have a fitted effect of over 50% in size
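HEK293 Fluc reporter, 2,500 cells/well, 24 h pre-culture; cpds up to 57.5 uM final, 24 h 37 degrees C; Dual-Glo, 10 min RT; normalized vehicle = 0%, zero RLU = -100%.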
NTMT1 inhibitor: Primary qHTS for Inhibitors of N-terminal methyltransferase 1 (NTMT1): MTaseGlo Assay | N-terminal Xaa-Pro-Lys N-methyltransferase 1 (Homo sapiens), Q9BV86 | NTMT1 MTase-Glo SAH luminescence, purified enzyme | Potency, µM (top dose mostly 114 µM), without a hit: top-dose activity change, negative = inhibition, most hits filed as inhibitors | 2.5% of 59,000 active | AID 1645870, 2021;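 note: potency is the fitted concentration of half-maximal effect; plate controls were DMSO vehicle for no effect and no enzyme for full effect; nearly all actives have a fitted effect of over 65% in size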
Target sequence (Q9BV86 whole entry, looked up): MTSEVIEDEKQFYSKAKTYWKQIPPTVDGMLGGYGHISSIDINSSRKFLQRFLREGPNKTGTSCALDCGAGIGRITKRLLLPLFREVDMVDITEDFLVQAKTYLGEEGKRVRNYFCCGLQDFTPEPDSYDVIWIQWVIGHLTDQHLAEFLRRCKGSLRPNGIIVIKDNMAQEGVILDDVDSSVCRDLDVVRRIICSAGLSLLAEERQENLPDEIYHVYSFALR
FH mod: Identification of activators of human fumarate hydratase by quantitative high-throughput screening; FH coupled MDH/diaphorase resazurin fluorescence, 15 min; Potency, µM (series often up to 79.9 µM), without a hit: at the top dose activity change, negative = inhibition, hits mostly inhibitors; 0.22% of 54,000 active; note: potency is the fitted concentration of half-maximal effect; % is set by controls: 0 for no effect and ±100 for the full control effect; the screen sought activators but most active calls are inhibition curves; nearly all actives have a fitted effect of over 45% in size
Target sequence (P07954 whole entry, looked up): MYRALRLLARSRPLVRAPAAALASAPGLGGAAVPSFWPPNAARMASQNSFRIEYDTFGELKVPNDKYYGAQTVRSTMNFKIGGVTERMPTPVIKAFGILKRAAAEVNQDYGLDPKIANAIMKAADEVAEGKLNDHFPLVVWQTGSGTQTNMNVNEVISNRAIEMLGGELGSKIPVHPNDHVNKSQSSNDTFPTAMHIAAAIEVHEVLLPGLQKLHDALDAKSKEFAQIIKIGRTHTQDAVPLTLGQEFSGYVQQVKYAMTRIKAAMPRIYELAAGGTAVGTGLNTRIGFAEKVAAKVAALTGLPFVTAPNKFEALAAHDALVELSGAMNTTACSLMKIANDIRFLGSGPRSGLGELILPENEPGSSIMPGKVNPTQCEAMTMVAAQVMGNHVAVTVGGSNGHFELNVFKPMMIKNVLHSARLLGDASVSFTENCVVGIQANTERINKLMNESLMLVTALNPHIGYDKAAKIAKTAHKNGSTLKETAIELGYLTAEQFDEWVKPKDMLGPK
DRV1 agonist: qHTS for Agonists of Human Resolvin D1 Receptor DRV1; Probable G-protein coupled receptor 32 (Homo sapiens), O75388; 2.5% of 48,000 active; AID 1346428, 2018; CHO-K1 GPR32 beta-arrestin PathHunter luminescence, 90 min; zero percent set by DMSO-only wells; activation, % at 76.9 µM;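 active = activation of at least 60% and not above a set upper limit, about 1 call in 100 departs from these limits; inconclusive = activation of 40% to 60%, or above that upper limit; inactive = activation under 40%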; note: 0% is about no effect
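Agonism was scored as beta-arrestin recruitment to ProLink-fused GPR32 in stably transfected CHO-K1 cells, giving a chemiluminescent beta-Gal signal; compounds were incubated 90 min at 37 °C.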
HTT-AS promoter: Primary qHTS for Identification of Small Molecule Activators of Huntingtin-Antisense Promoter Activity; HEK293 HTT-AS promoter firefly luciferase reporter, 24 h; response scale: percent change from vehicle, -100% = no light; Potency, µM (titrated, usually from 57.5 µM), for inactives: at the highest dose activity change, positive = activation, most hits filed as activators; 0.24% of 48,000 active; note: potency is the fitted concentration of half-maximal effect; nearly all actives have a fitted effect of over 55% in size
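HEK293 luciferase promoter-reporter cells (2,500/well) plated 24 h, then compounds added at up to 57.5 uM final for 24 h at 37 °C. Firefly luminescence by Dual-Glo, normalized to vehicle (0%) and zero RLU (-100%).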
* marks the source's active call; other numbers are inactive results; ? = inconclusive; . = no result given; ! = not confirmed by another sample; [ ] = another dose, or the depositor's remark. Hits are enriched below; roughly 4.7% of the tested compounds scored in any of these assays. Unless noted, calls come from the whole dose curve; as a rule, active = well fitted curve in the direction sought with a large enough effect; inconclusive = small, poorly fitted or top-dose-only effect, or another doubt; inactive = no such curve, though single readings can be large; an effect the other way counts as inactive or inconclusive.

SMILES | HTT prom inh | NTMT1 inhibitor | FH mod | DRV1 agonist | HTT-AS promoter
O=C(Nc1cccc(Cl)c1)c1c(NC(=O)C(F)(F)F)sc2c1CCCC2 | 1.78µM* | 8.91µM* | ? | 37.2 | -94.1%
O=C(CS(=O)(=O)c1cccc2nsnc12)N1CCN(c2ccc(F)cc2)CC1 | -15.3% | -5.6% | -11.5% | 11.4 | -12.0%
CCOC(=O)c1cccc(NC(=O)CC2C(=O)N(c3ccc(C)cc3)C(=O)N2Cc2cccc(OC)c2)c1 (centres undefined) | . | . | . | -8.8 | .
CCOc1ccc(NC(=O)CC2Nc3cccc4cccc(c34)NC2=O)cc1 (centres undefined) | -7.1% | -17.8% | -16.9% | 83.1* | -21.3%
O=C(NCCc1ccccc1)C1CCN(Cc2cc3ccccc3n2Cc2ccccc2)CC1 | -8.9% | -10.1% | -14.0% | -49.6 | -31.1%
c1cncc(CNc2ncnc3ccc(-c4cccnc4)cc23)c1 | . | -3.6%[57.5 µM] | . | . | .
CC1=C(/C=C/C(C)=C/C=C/C(C)=C/C(=O)O)C(C)(C)CCC1 | -1.8% | 79.4µM*! | ? | -7.0 | -6.8%
Cc1ccccc1CNC(=O)Nc1ccc2c(c1)N(C)C(=O)c1ccccc1S2 | ? | 6.9% | ? | -14.5 | -52.8%
COc1ccccc1NC(=O)CC1Sc2ccc(C(F)(F)F)cc2NC1=O (centres undefined) | -3.6% | 1.9% | -0.6% | 64.4* | -16.8%
COc1c/c(=C2\C=c3ccccc3=N2)[nH]/c1=C\c1[nH]c(C)cc1C | . | ? | 0.3% | . | .
CN(C)S(=O)(=O)c1ccc(C(=O)NCCS(=O)(=O)N2CCN(c3ccccc3)CC2)cc1 | ? | -4.5% | 2.2% | -4.9 | -5.2%
CCCn1ccc2c(OCC(=O)NCc3ccccc3Cl)cccc2c1=O | -18.4% | 3.5% | -39.0% | 68.8* | -10.1%
CCc1ccc(C2CC(=O)c3c([nH]c(C(=O)OC4CCC(C)CC4)c3C)C2)cc1 (centres undefined) | -4.2% | 6.6% | 0.1% | -5.6 | -16.3%
O=C(CS(=O)(=O)c1cccc2nsnc12)NCc1ccccc1 | -9.6% | 1.4% | 13.8% | 7.0 | -4.0%
COc1ccc(Nc2c3c(nc4ccc(NC(=O)c5cc(Cl)ccc5OC)cc24)CCCC3)cc1OC | ? | ? | -3.9% | 60.5* | -94.7%
COc1ccccc1CNC(=O)CSc1ncc2c(n1)-c1ccc(Cl)cc1N(Cc1ccccc1)S2(=O)=O | -1.7% | 2.4% | -6.9% | -5.3 | -7.9%
Cc1c(-c2cccc(NC(=O)Cc3ccccc3)c2)nc2ncccn12 | -3.9% | -3.5% | -7.2% | 30.2 | 1.7%
O=S(=O)(c1cccc(F)c1)N1CCC(Oc2ccc(-n3cnnn3)cc2)CC1 | ? | -3.8% | -1.6% | 2.5 | -33.9%
Cc1ccc(NC(=O)C2CCN(c3nc(-c4ccc(C(C)C)cc4)no3)CC2)c(Cl)c1 | 0.1µM* | -2.9% | -0.2% | -9.1 | -90.0%
O=C(CCCc1nc(-c2ccc(Cl)cc2)no1)NCc1ccco1 | ? | 0.2% | 7.9% | 15.0 | -41.9%
CC(C)c1ccc(NC(=O)CCNS(=O)(=O)c2ccc3c(c2)CCCC(=O)N3)cc1 | -24.3% | -7.9% | -37.3% | 2.6 | -22.7%
CCOc1ccc(S(=O)(=O)Nc2ccc3oc(C)c(C(=O)OC(C)C)c3c2)cc1 | ? | 7.4% | ? | 87.0* | -7.0%
Cc1cccc(N2CCN(C(=O)CS(=O)(=O)Cc3nc(-c4ccccc4C)oc3C)CC2C)c1 (centres undefined) | ? | ? | -24.0% | 34.1 | -32.8%
CC(C)(C)C1CCc2oc3ccc(NS(=O)(=O)c4cc(Cl)ccc4Cl)cc3c2C1 (centres undefined) | -19.4% | -10.8% | -34.9% | -34.1 | -18.8%
CCCCCCCCCCCCCCCC[N+](C)(C)CCN(Cc1ccc(OC)cc1)c1ncccn1 | ? | 25.1µM* | -5.9%[53.3 µM] | -47.5 | -39.2%
SMILES | HTT prom inh | NTMT1 inhibitor | FH mod | DRV1 agonist | HTT-AS promoter
CC1CCc2c(sc(NC(=O)CCCOc3ccccc3)c2C(N)=O)C1 (centres undefined) | 0.6% | -3.7% | -6.9% | 95.9* | -1.4%
COc1ccc(-c2noc(-c3ccc(NCc4ccco4)c([N+](=O)[O-])c3)n2)cc1OC | 10.5% | -3.1% | 0.5% | -7.2 | 0.1%
Cc1cc2[nH]c(=O)c(=O)[nH]c2cc1S(=O)(=O)N1CCN(c2ccccc2)CC1 | 7.8% | -23.7% | ? | 95.0* | -5.7%
Cc1ccccc1OCC(=O)Nc1ccccc1C(=O)OCc1cc(=O)n2c(C)csc2n1 | 2.24µM* | 2.5% | 2.4% | 10.6 | -46.5%
O=C(NCCn1cc(SCc2ccc(F)cc2)c2ccccc21)c1cccs1 | 28.2µM* | 4.9% | ? | 34.3 | -47.7%
CC(=O)c1ccc(N2CCN(C(=O)CS(=O)(=O)c3cccc4nsnc34)CC2)cc1 | -21.1% | -18.8% | 0.7% | 88.5* | -22.7%
COCCCNC(=O)c1sc2nc(C)c(C(=O)Nc3ccc(Cl)cc3)c(-c3ccc(Br)cc3)c2c1N | -27.8% | 9.0% | -4.6% | 64.1* | -3.5%
CCOc1ccccc1C(=O)Nc1ccc2nc3c(c(Nc4ccc(OC)c(OC)c4)c2c1)CCCC3 | ? | -8.1% | -12.3% | -20.6 | -36.5%
CCc1cccc(C)c1Nc1c(-c2cccc(O)c2)nc2cnccn12 | -17.6% | ? | ? | ? | -22.4%
Cc1cc(Nc2cccc(O)c2)c2cccc(Br)c2n1 | 4.0% | 10.1% | -5.6% | 119.3* | -4.5%
O=C(Cn1cc(CN(Cc2ccccc2)Cc2ccccc2)nn1)Nc1cc(C(F)(F)F)ccc1Cl | . | 12.7% | . | . | .
COc1cc(C)c(Sc2cnc(NC(=O)c3ccc(CNC(C)C(C)(C)C)cc3)s2)cc1C(=O)N1CCN(C(C)=O)CC1 (centres undefined) | -23.5% | ? | 24.4% | . | -8.5%
Cc1nc2cccnc2n1-c1cccc(C(=O)N2CCN(c3ccc(Cl)cc3)CC2)c1 | 10µM* | -5.9% | 3.2% | 46.3 | -45.5%
Cc1ccc(NC(=O)CCOc2ccccc2)cc1 | 47.7% | 9.0% | -7.6% | -9.3 | 10µM*
N#Cc1c(-c2ccc3ccccc3c2)no[n+]1[O-] | . | 9.5% | . | . | .
COc1ccc(NS(=O)(=O)c2ccc3c(c2)NC(=O)CCS3)c(OC)c1 | -34.8% | ? | -4.5% | 20.9 | -23.3%
COc1cc(OC)cc(-c2nc(-c3cccc(C)c3)no2)c1 | 60.8% | -12.7% | ? | 8.2 | 11.2µM*
Cc1nc(-c2cccnc2)sc1CCNS(=O)(=O)c1ccc(F)cc1 | -11.2% | -2.0% | -7.7% | 2.4 | -13.3%
CCN(CC)S(=O)(=O)c1nnc(NC(=O)c2ccc(C)cc2)s1 | 5.5% | 12.2% | -0.7% | 31.8 | 10.3%
COc1ccc(S(=O)(=O)N2CCN(Cc3nc4ccc(C)cc4o3)CC2)cc1OC | ? | -0.3% | -2.0% | -11.2 | -22.6%
Cc1ccc(S(=O)(=O)N2CCCC2C(=O)Nc2ccc(Br)cc2)cc1 (centres undefined) | 31.6µM* | -17.0% | -32.5% | 9.9 | -50.4%

Bioassay records as filed in PubChem BioAssay.
